Rows were chosen to be rich in hits. Some 32% of all compounds tested hit in one or more screens of this group.
PostGolgi yeast: growth inhibition of a yeast mutant, post-Golgi transport screen; 98,000 tested, 0.9% active; post-Golgi transport phenotypic cell assay; inhibition, % at 10 µM;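 also: yeast cells grown in 1536-well plates; yeast grown about 18 h at 30C before absorbance read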
CYP2C9 act: CYP2C9 (human) activation; P11712; recombinant CYP2C9, luciferin-H conversion, luminescence; stronger effect = higher value; factor 1 = untreated enzyme, 0 = blocked; activation factor at 5 µM; 96,000 tested, 1.4% active; AID 1024;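 active = activation factor of 2 or more for CYP2C9 at a 5 µM dose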;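 also: 0 = sulfaphenazole-blocked wells and 1 = vehicle-only wells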
Target sequence (P11712 whole entry, looked up): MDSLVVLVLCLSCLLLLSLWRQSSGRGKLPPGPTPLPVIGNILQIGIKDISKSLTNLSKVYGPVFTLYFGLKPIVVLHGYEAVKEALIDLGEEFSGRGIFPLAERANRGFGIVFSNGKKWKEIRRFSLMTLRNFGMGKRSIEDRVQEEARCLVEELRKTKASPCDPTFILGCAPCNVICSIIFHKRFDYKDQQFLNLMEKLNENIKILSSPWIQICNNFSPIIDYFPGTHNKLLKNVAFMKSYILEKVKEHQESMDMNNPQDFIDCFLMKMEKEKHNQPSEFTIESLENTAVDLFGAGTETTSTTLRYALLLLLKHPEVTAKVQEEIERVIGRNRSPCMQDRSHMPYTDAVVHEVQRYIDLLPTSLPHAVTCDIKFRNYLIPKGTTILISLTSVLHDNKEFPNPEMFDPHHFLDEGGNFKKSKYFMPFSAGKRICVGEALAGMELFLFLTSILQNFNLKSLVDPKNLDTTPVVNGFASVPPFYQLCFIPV
CYP2C19 inh: human CYP2C19 inhibition | AID 778 | P33261 | inhibition, % at 5 µM | CYP2C19 Supersomes, luciferin-H EGE luminescence, 30 min | 96,000 tested, 21% active;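 active = CYP2C19 inhibition above a set limit at 5 µM in the primary screen, cut at about 50% in these data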;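 also: plate controls were negative control wells for no effect and 2.5 mM tranylcypromine positive control for full effect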
CYP2C19 activ: increases human CYP2C19 enzyme activity. P33261. recombinant CYP2C19, luciferin-H EGE luminescence; stronger effect = higher value; 0 = fully inhibited enzyme, 1 = untreated enzyme. activation factor at 5 µM. 96,000 tested, under 10 active. AID 1025;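 active = activation factor of at least 2 at 5 µM in the primary screen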;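 also: 0 = wells with 2.5 mM tranylcypromine and 1 = vehicle-only wells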
PostGolgi ctrl: growth of the yeast control strain, post-Golgi counter-screen; inhibition, % at 10 µM; AID 738; 98,000 tested, 5% active; efflux-deficient yeast background strain, growth absorbance A615, 16 h
CYP2C9 inhib: human CYP2C9 inhibition; inhibition, % at 5 µM; CYP2C9 Supersomes, luciferin-H conversion, luminescence; 96,000 tested, 20% active; P11712;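 active = blocking of liver enzyme CYP2C9 beyond about 50% at 5 µM, limit read from the data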
Starred values were filed as active, the others as inactive; . = not tested or not shown. Rule as the data show it, unless noted: active = inhibition above about 30%; inactive = the rest.

SMILES	PostGolgi yeast	CYP2C9 act	CYP2C19 inh	CYP2C19 activ	PostGolgi ctrl	CYP2C9 inhib
Cn1cccc1C(=O)C(=O)Nc1ccc(Cl)cc1	5	1.1	32	0.7	20	-6
CC(=O)Nc1nc(SCCCc2ccccc2)n[nH]1	-4	0.8	80*	0.2	9	19
O=C(CCCC(=O)N(CC(=O)NC1CCCC1)Cc1ccccc1)Nc1ccccn1	-13	0.5	46	0.5	7	50*
CCOC(=O)c1ccc(NC(=O)C(C)N2C(=O)c3ccccc3C2=O)cc1 (stereo not given)	10	0.9	15	0.9	-3	12
Cc1nnc(Oc2ccccc2)c2ccccc12	-2	0.8	17	0.8	-5	22
COc1ccc(Cn2cnc3c(NS(C)(=O)=O)c(C)c(C)cc32)cc1	11	0.7	65*	0.3	12	29
Cc1cccc(NC(=S)NCc2cccs2)c1C	-8	0.9	52*	0.5	-3	12
Cc1ccc2nc(-c3ccc(NC(=O)CSc4ccccc4)cc3)[nH]c2c1	-6	0.4	35	0.7	3	59*
Cc1nc(NC(=O)CC(C)C)sc1-c1csc(Nc2ccc(Cl)cc2)n1	21	0.6	51*	0.5	22	38
O=S(=O)(NCc1ccccc1)c1ccc(S(=O)(=O)N(Cc2ccccn2)Cc2ccco2)cc1	2	0.9	6	0.9	11	13
CCOC(=O)N1CCC(NC(=O)c2cnn3c2NC(c2ccco2)CC3C(F)(F)F)CC1 (stereo not given)	17	1	2	1	-1	4
CCOc1ccc(CCNC(=O)c2cc3ccccn3n2)cc1OCC	-4	0.8	29	0.7	5	16
Cc1oc(-c2ccccc2Cl)nc1CS(=O)CC(=O)NCc1cccs1 (stereo not given)	-16	0.3	71*	0.3	12	69*
CN1CCN(c2ccccc2NC(=O)C(Cc2ccccc2)n2cccc2)CC1 (stereo not given)	-1	.	.	.	17	.
Cc1ccc(S(=O)(=O)N(C)c2ccc(C(=O)N3CCCCC3)cc2)cc1	10	0.3	55*	0.4	5	74*
CS(=O)(=O)N(CC(=O)Nc1ccc2c(c1)OCO2)Cc1ccc(Cl)cc1	-13	0.2	84*	0.2	-1	77*
Cc1onc(-c2ccccc2Cl)c1C(=O)NCc1ccc(S(N)(=O)=O)cc1	-7	0.6	12	0.9	-4	45
CCOC(=O)C1CCCN(C(=O)c2cc3nc(-c4ccc5c(c4)OCO5)cc(C(F)(F)F)n3n2)C1 (stereo not given)	-17	0.4	45	0.5	-1	56*
COc1ccc(CNC(=O)COc2ccc([N+](=O)[O-])cc2)cc1	-1	0.7	28	0.7	0	29
CC(C)NC(=O)C12CC3CC(C1)CC(n1cnc(Cl)n1)(C3)C2	-5	0.9	16	0.8	8	11
CCCN1CCC(N(C)CCc2ccc(OC)c(OC)c2)CC1	-1	1.1	-8	1.1	7	-6
O=C(CCCn1c(=O)c2ccccc2n(CC(=O)NCc2ccco2)c1=O)NCc1ccco1	19	0.6	3	1	18	41
Cc1nc(SCN2C(=O)c3ccccc3C2=O)n[nH]1	5	.	.	.	2	.
Cc1oncc1C(=O)NC(C)C	-7	0.8	8	0.9	-1	18
O=c1c(F)cn(C2CCCO2)c(=O)n1Cc1ccccc1F (stereo not given)	5	0.6	84*	0.2	1	38
COc1ccc(OCC(=O)Nc2sc3c(c2C(=O)NCC2CCCO2)CCC3)cc1 (stereo not given)	-1	0	70*	0.3	0	95*
COc1ccccc1-c1c(C)c(C)nc(N)c1C#N	1	1	13	0.9	5	1
COc1ccc(/C=N/NC(=O)c2cc(C34CC5CC(CC(C5)C3)C4)[nH]n2)cc1O	6	0.4	40	0.6	17	59*
Cc1cc(C)nc(-n2nc(C)cc2NC(=O)c2cccc(S(=O)(=O)N3CCOCC3)c2)n1	2	0.7	5	0.9	11	28

From PubChem
